Test results as given in PubChem BioAssay AID2391 (Southern Research Specialized Biocontainment Screening …, 2010).
About 410 (0.13%) of roughly 310,000 compounds were called active. Not shown: some 2% with an inconclusive outcome. No rule for the calls is given here. The list is a sample of the results. Entries with a potency or affinity are not part of this list.

assay: RSV antiviral activity via CPE protection, HEp-2 cells, primary 10 µM value included (AID 2391); conditions: RSV-induced CPE inhibition, at 10 µM, active compounds read high

CPE inhibition, inactive:
Cc1ccc(CC(=O)NCC2CCCCC2)cc1 0.51%
Cc1ccsc1CNC1C2CC3CC(C2)CC1C3 (stereo not given) -1.39%
Cc1ccc(C(=O)N/C(=C\c2ccc(Cl)cc2)C(=O)NCCCN2CCOCC2)cc1 2.02%
Cc1ccc(C(=O)N/C(=C\c2ccc(Cl)cc2)C(=O)NCCN2CCOCC2)cc1 0.95%
CC(C)c1ccc(/C=C(\NC(=O)c2ccccc2)C(=O)NCCN2CCOCC2)cc1 0.84%
CC(C)c1ccc(/C=C(\NC(=O)c2ccccc2)C(=O)NCCCN2CCOCC2)cc1 0.11%
N#C/C(=C\c1ccc(OCc2ccc(C(=O)O)cc2)cc1)C(=O)NCc1ccccc1 1.49%
CCOc1ncccc1C(=O)N(C)CC(=O)Nc1ccccc1SC 1.11%
Clc1ccc(Sc2cc(Cl)c(-c3ccccc3)nn2)cc1 4.99%
O=C(C1=COCCO1)N1CCN(S(=O)(=O)c2cccc(F)c2)CC1 1.49%
Cc1cc2c(cc1S(=O)(=O)Nc1cccc(C)c1C)n(C)c(=O)c(=O)n2C -1.46%
CN(C)S(=O)(=O)c1cccc(NC(=O)COC(=O)CCC(=O)c2cccs2)c1 -1.26%
Cc1ccc(S(=O)(=O)NNC(=O)Nc2ccc(C)c(C)c2)c(C)c1 1.56%
COc1cccc(CN2C(=O)C3CCCN3c3ccc(S(=O)(=O)N4CCOCC4)cc32)c1 (stereo not given) 15.8%
COc1ccc(CCNC(=O)c2ccc(-c3ccc([N+](=O)[O-])cc3)o2)cc1OC 3.03%
COc1ccc(CCNC(=O)c2ccc([N+](=O)[O-])cc2)cc1 0.4%
COC(=O)c1ccccc1OC(=O)c1cc2ccccc2oc1=O -0.19%
Nc1nc(SCC(=O)c2ccc(F)cc2)n[nH]1 0.71%
O=C(CNc1ccccc1)N/N=C/c1cn(-c2ccccc2)nc1-c1ccccc1 6.81%
O=C(CNc1cccc(C(F)(F)F)c1)N/N=C/c1ccccc1C(=O)O 1.07%
CCOC(=O)N1CCN(C(=O)COc2ccc3c(c2)C(=O)CC(C)(C)O3)CC1 1.7%
COc1cc(C(C(=O)NC2CCCC2)N(C(=O)c2snc(C(N)=O)c2N)c2ccccc2)cc(OC)c1OC (stereo not given) 1.74%
COc1ccc(C(C(=O)NC2CCCC2)N(C(=O)c2snc(C(N)=O)c2N)c2ccccc2OC)cc1OC (stereo not given) 17.8%
COc1ccc(C(C(=O)NC2CCCC2)N(C(=O)c2snc(C(N)=O)c2N)C2CCCC2)cc1OC (stereo not given) 3.34%
Cc1ccc(N(C(=O)c2snc(C(N)=O)c2N)C(C(=O)NC2CCCC2)c2ccncc2)cc1 (stereo not given) 0.36%
